Bioassay records as filed in PubChem BioAssay.
Compounds with a hit are over-represented: about 1.7% of the library has one in this group of screens.
ARNT TACC3 PPI: disruptors of human ARNT/TACC3 interaction | AlphaScreen His-ARNT PAS-B/GST-TACC3 binding, luminescence; TACC3 fragment carries E629A point mutation | inhibition, % at 9.99 µM | Q9Y6A5 | 390,000 compounds, 0.66% hits;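 active = mean inhibition of replicates at least 50% and at least half of replicates each reaching 50%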;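 also: 0% = complete ARNT plus TACC3 wells and 100% = ARNT alone without TACC3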
aDG glyco act: alpha-DG glycosylation activation; Pro5-aDG cells, alpha-DG glycosylation AlphaScreen (IIH6); 0% Pro5, 100% B10-LARGE cell signal; activation, % at 10 µM; 360,000 compounds, 0.22% hits; AID 624168;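 active = activation of at least 8% versus controls, or a plate z-score of at least 8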;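 also: Pro5 are CHO cells carrying HIG-tagged alpha-DG that lacks glycosylation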
Vif imaging: blocks HIV Vif function | HEK293T cells, Vif self-association by quenched fluorescence, imaging, 24 h | inhibition, % at 7.49 µM | 340,000 compounds, 0.35% hits; in the data active = inhibition above about 50%, passing the limit was not always enough
Cardio protect: protects H9c2 cardiomyocytes from peroxide injury | H2O2 injury protection, ATPLite, 2 h | protection from H2O2 cell death, % at 20 µM | 360,000 compounds, 0.63% hits | AID 588492;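 active = compounds giving at least 50% protection of heart cells from peroxide-induced death in the single-dose screen, raw or plate-pattern-corrected value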;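 also: 0% = DMSO wells with peroxide and 100% = DMSO wells without peroxide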
N-glyco inh: blocks N-linked glycosylation in D54 reporter cells. D54 ERlucT glycosylation luciferase reporter, 24 h; percent of 100 nM tunicamycin response. reporter increase, % at 12.5 µM. 360,000 compounds, 0.23% hits. AID 588692;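 active = mean luciferase reporter signal, scaled so untreated is 0 and the glycosylation-blocking control 100, at or above a set limit in every replicate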;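 also: luciferase carries N-glycosylation sites so blocking glycosylation raises the light; 0% = median of neutral control wells and 100% = median of 100 nM tunicamycin wells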
aDG glyco conf: alpha-DG glycosylation activation, confirmation. shares compounds with aDG glyco act. Pro5-aDG cells, IIH6 AlphaLISA; scaled to LARGE-overexpressing B10 cells as 100%. activation, % at 10 µM (by protocol). 600 compounds, 17% hits;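 active = activation of at least 7% in one or more replicates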;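 also: cells exposed to compound for two days before detection; 0% = DMSO-treated Pro5 cells and 100% = DMSO-treated B10-LARGE cells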
* marks the source's active call; other numbers are inactive results; · = not tested or not shown.

SMILES	ARNT TACC3 PPI	aDG glyco act	Vif imaging	Cardio protect	N-glyco inh	aDG glyco conf
C[C@H]1CN([C@@H](C)CO)C(=O)c2cccc(NC(=O)C3CC3)c2O[C@@H]1CN(C)Cc1ccncc1	-3	·	·	·	·	·
COc1ccccc1Cc1c(-c2ccc(C#N)cc2)nc2c3ccccc3ccn12	·	8.9*	·	5	1	3
CNC(=O)C[C@H]1CC[C@@H]2[C@@H](COc3ccc(NC(=O)Nc4ccc(Cl)cc4)cc3C(=O)N2C)O1	4	·	·	·	·	·
COc1cc(NC(=O)CNC(=O)Cn2c(C)cc3ccccc3c2=O)cc(OC)c1OC	-5	3.3*	-7	-4	0	0
N/C(=N\OC(=O)COc1ccc(Br)cc1Cl)c1ccccn1	4	14*	-6	-14	-19	0
O=C(/C=C/c1ccco1)Nc1ccc(-c2nc3ccccc3[nH]2)cc1	0	5.0*	7	17	14	-1
O=C(/C=C/c1ccc2c(c1)OCO2)N1CCN(c2ccc(Cl)cc2)CC1	2	15*	-7	2	2	1
Clc1ccc(CNCCCSc2ncccn2)cc1Cl	23	2.4*	22	0	-1	0
C[C@@H]1CN([C@@H](C)CO)C(=O)c2cc(NS(=O)(=O)c3ccc(F)cc3)ccc2O[C@@H]1CN(C)Cc1ccccc1	-1	·	·	·	·	·
CC(C)(C)c1ccc(-c2cc(N)n[nH]2)cc1	25	9.7*	-3	-15	-2	0
C[C@@H]1CN([C@@H](C)CO)C(=O)c2cc(NC(=O)C3CC3)ccc2O[C@H]1CN(C)C(=O)Nc1ccc2c(c1)OCO2	-6	·	·	·	·	·
COC(=O)COc1ccc(S(=O)(=O)Nc2ccc(C(N)=O)cc2)cc1Cl	-1	77*	-9	29	0	-1
C[C@H](CO)N1C[C@H](C)[C@H](CN(C)C(=O)c2ccccc2F)Oc2ncc(C#CC(C)(C)O)cc2C1=O	0	·	·	·	·	·
O=C(COc1ccc2ccc(=O)oc2c1)N1CCN(C(=O)C2COc3ccccc3O2)CC1 (configuration not stated)	4	7.8*	-1	0	-1	0
CCOC(=O)C(/C(N)=N/C(=O)Nc1ccccc1)=C(\C)O	2	2.9*	-2	5	1	-1
Cc1cc(NC(=O)CSc2c3c(nc4ccccc24)CCC3)no1	24	8.2*	-9	6	8	-1
C[C@H](NC(=O)C[C@@H]1CC[C@H]2[C@@H](COC[C@H](O)CN2Cc2cc(F)ccc2F)O1)c1ccccc1	-4	·	·	·	·	·
COc1ccc(S(=O)(=O)N(C)C[C@@H]2OCCCC[C@H](C)Oc3ccc(NS(=O)(=O)c4ccccc4)cc3C(=O)N([C@H](C)CO)C[C@H]2C)cc1	6	·	·	·	·	·
COc1ccc(-c2ccc(C(=O)Nc3cccc(C(C)=O)c3)c3occc23)c(C)c1	·	1	-17	-18	-2	·
O=C(Nc1cccc2ccccc12)c1ccc([N+](=O)[O-])s1	·	12*	5	-10	-1	5.7*
O=C(Nc1ccccc1Cl)C1C(c2ccccc2)C1(Cl)Cl (configuration not stated)	37	6.2*	-5	-6	-1	0
Cc1cccc(C)c1NC(=O)c1ccc(-n2cncn2)nc1	-4	3.8*	·	18	1	-1
O=C(COc1ccc2c3c(c(=O)oc2c1)CCCC3)NCc1cccnc1	0	7.0*	7	0	0	0
O=C(COc1ccc(Cl)cc1)Nc1cccc(-c2ccc3nncn3n2)c1	0	3.5*	0	14	1	0
O=C(Nc1ccc(F)cc1F)c1csc(-c2ccncc2)n1	3	0	3	3	1	·
SMILES	ARNT TACC3 PPI	aDG glyco act	Vif imaging	Cardio protect	N-glyco inh	aDG glyco conf
C[C@H](CO)N1C[C@H](C)[C@@H](CN(C)C(=O)CN(C)C)Oc2ncc(/C=C/c3ccccc3)cc2C1=O	6	·	·	·	·	·
COc1ccc(S(=O)(=O)N[C@@H]2CC[C@@H](CCn3cc(-c4cccc(F)c4)nn3)O[C@H]2CO)cc1	-11	·	·	·	·	·
C[C@@H]1CCCCO[C@@H](CN(C)S(=O)(=O)c2cccs2)[C@@H](C)CN([C@@H](C)CO)C(=O)c2cc(NC(=O)CCCN(C)C)ccc2O1	8	·	·	·	·	·
O=C(Nc1ccccc1F)c1ccc([N+](=O)[O-])s1	31	16*	-7	0	-1	3.7*
COc1ccc(CCNC(=O)c2cc3c(=O)n4ccccc4nc3n(CCN3CCOCC3)c2=N)cc1	-3	8.1*	-9	3	-4	1
Cc1nn(C)cc1C1C2=C(CC(C)(C)CC2=O)N(c2ccccc2)C2=C1C(=O)CC(C)(C)C2	·	4.2*	·	13	·	-1
CC1(C)CC(=O)C=C(c2ccccc2-c2ccc(S(C)(=O)=O)cc2)C1=O	·	5.6*	·	26	1	-1
CC(=O)Nc1ccc2c(c1)C(=O)N(C)[C@@H]1CC[C@H](CC(=O)NCc3ccccc3Cl)O[C@@H]1CO2	-32	·	·	·	·	·
COCC(=O)Nc1cccc(-c2ccc3nncn3n2)c1	-1	0	-2	11	1	·
O=C(Cn1cnc2ccccc21)Nc1ccc(SC(F)F)cc1	-4	10*	-27	-22	3	1
OC1(c2ccc(OC(F)F)cc2)CSC(=Nc2cccnc2)N1C1CC1 (configuration not stated)	·	6.9*	-51	-31	-3	0
COc1ccc(NC(=O)Nc2ccc3c(c2)C(=O)N([C@@H](C)CO)C[C@H](C)[C@H](CN(C)C(=O)Nc2ccc(C(F)(F)F)cc2)OCCCC[C@H](C)O3)cc1	36	·	·	·	·	·
O=C(NCc1ccc(F)cc1)[C@H]1[C@H](CO)[C@H]2Cn3c(cccc3=O)[C@H]2N1CC1CC1	-6	·	·	·	·	·
O=C(NC(O)C(=O)c1ccccc1)c1ccccn1 (configuration not stated)	7	0	16	7	-1	·
CCC(C)Nc1nc(-c2c[nH]c3ccccc23)cs1 (configuration not stated)	·	7.7*	0	-7	-1	6.9*
Fc1ccc(COc2cccc3cccnc23)cc1	·	0	-12	3	-1	·
C[C@H]1CN([C@@H](C)CO)C(=O)Cc2cc(NC(=O)Nc3cccc4ccccc34)ccc2O[C@H]1CN(C)Cc1ccc(Oc2ccccc2)cc1	42	·	·	·	·	·
O=C(Nc1ccccc1)c1nc[nH]c1C(=O)Nc1ccccc1F	·	0	·	1	5	·
O=C(C[C@@H]1CC[C@H]2[C@@H](COC[C@H](O)CN2Cc2ccncc2)O1)NCc1ccncc1	0	·	·	·	·	·
CCc1cccc(C)c1NC(=O)COC(=O)c1c2c(nc3ccccc13)/C(=C\c1cccs1)CCC2	-2	0	-4	1	-3	·
O=C(OCC(=O)c1c[nH]c2ccccc12)c1ccco1	-4	0	14	-7	1	·
Cc1nn(C)c(C(=O)NCc2ccc(Cl)cc2)c1Cl	-6	4.9*	-15	-16	-2	2
O=C(CC1SC(=Nc2ccccc2)N(CCc2ccccn2)C1=O)Nc1ccc(F)cc1 (configuration not stated)	-6	11*	-18	-4	-5	0
